Inconclusive results are not listed. Unmarked numbers belong to inactive results. Calls of active or inactive are those of the source. Calls come from the whole dose curve; as a rule, active = well fitted inhibition curve with a large enough effect; inconclusive = small, poorly fitted or top-dose-only effect; inactive = no such curve, though single readings can be large or run the other way.
Potency is the fitted concentration of half-maximal effect.

A short description of the assay: Confirmatory fluorescence-based thiol-reactive (MSTI) qHTS assay for identification of artifact compounds. As to conditions: MSTI thiol-reactivity probe, 1 h; series mostly up to 39.2 µM; activity change, negative = inhibition: at the top concentration. The gist of the method: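 Compounds, dosed in qHTS format, were mixed with 4 uM MSTI probe in 1X PBS pH 7.4 containing 2% DMSO. After 1 hour at room temperature in the dark, fluorescence was measured.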
On the technique in general: qHTS replaces the single test concentration by a dilution series.
For the compound `O=C(CSc1nnc(-c2cccc(F)c2)c(-c2cccc(F)c2)n1)NC1CCCCC1`, the “activity change, negative = inhibition” value was 89.3%.

As for `C=C1Cc2c(Cl)cc3[nH]c4c5c3c2[C@@]2(O)[C@@H]1C[C@@H]2C(C)(C)O[C@H]5[C@@H]1CC[C@@]2(O)[C@@]35O[C@@H]3[C@@H](O)[C@@H](C(=O)O)O[C@H]5CC[C@]2(C)[C@@]41C`, the Potency was 3.86 µM (active).

For the compound `Cc1c(C(=O)OCCOc2ccccc2)[nH]c2c1C(=O)CC(c1ccccc1)C2` (stereo not drawn), the “activity change, negative = inhibition” value is 433%.

In the case of `COC(=O)c1ccc(NC(=O)CC2C(=O)N(c3ccccc3)C(=O)N2Cc2ccco2)cc1` (stereo not drawn), the “activity change, negative = inhibition” value is 188%.

In the case of `CC1CCc2noc(NC(=O)c3ccc([N+](=O)[O-])cc3)c2C1` (stereo not drawn), the Potency was 2.44 µM (active).

As for `Cc1ccc2cccc(NS(=O)(=O)c3ccccc3[N+](=O)[O-])c2n1`, the Potency is 4.33 µM (active).

For `COC(=O)c1c(OCc2ccccn2)cc(=O)n2c1CCN(C(=O)c1n[nH]c3c1CCCC3)CC2`, the “activity change, negative = inhibition” value is 50.9%.

With `COc1ccc(/C=C/c2cc(O)cc(O[C@H]3OC(CO)C(O)C(O)C3O)c2)cc1` (stereo partly drawn), the “activity change, negative = inhibition” value was 11.9%.

Take `O=c1c2ccccc2nc2sc(NS(=O)(=O)c3ccc4c(c3)CCC4)nn12`: the “activity change, negative = inhibition” value was 226%.

As for `COc1ccc(NC(=O)Nc2cccc(-c3noc(C)n3)c2)cc1`, the “activity change, negative = inhibition” value was 61.9%.

Regarding `CC(C)c1cnc2c(c1SCC(=O)Nc1cccc([N+](=O)[O-])c1)c(=O)n(C)c(=O)n2C`, the “activity change, negative = inhibition” value is 8.16%.

Take `COc1ccc(OCc2nnc(-c3ccccc3)o2)cc1`: the “activity change, negative = inhibition” value was 77.2%.

As for `Cc1ccc(-c2nnc(Nc3cccc(O)c3)c3ccccc23)cc1S(=O)(=O)N1CCN(C)CC1`, the “activity change, negative = inhibition” value is 36.6%.

Regarding `CC1CC(C)CN(c2oc(-c3ccc(OCc4ccc(Cl)cc4)cc3)nc2C#N)C1` (stereo not drawn), the “activity change, negative = inhibition” value was 0.0837%.

For the compound `O=C(Cn1cc(SCc2ccccc2F)c2ccccc21)N1CCCCC1`, the “activity change, negative = inhibition” value was 13.1%.

As to `COc1cccc(CN2CCCN(Cc3ccc(F)cc3)S2(=O)=O)c1`, the “activity change, negative = inhibition” value is 74.8%.

As to `CCOC(=O)c1ccc(N2CCN(c3ccc(F)cc3)CC2)c(NC(=O)Nc2cccc(OC)c2)c1`, the “activity change, negative = inhibition” value was 102%.

On to `O=C(O)c1ccc(-n2c(/C=C\c3ccc(O)cc3)nc3ccccc3c2=O)cc1`, for which the “activity change, negative = inhibition” value is 62.5%.

Regarding `Cn1cc(CN(C(=O)Nc2ccc(Cl)c(Cl)c2)C2CCCCC2)c2ccccc21`, the “activity change, negative = inhibition” value was 81.3%.

On to `CSc1ncc(C(=O)NCc2ccccc2)c(-c2ccccc2)n1`, for which the “activity change, negative = inhibition” value was 33.3%.

Take `CC(=O)O[C@H]1C[C@@H]2CC[C@@H]3[C@H](CC[C@@]4(C)[C@H]3C[C@H](N3CC[N+](C)(C)CC3)[C@@H]4OC(C)=O)[C@@]2(C)C[C@@H]1N1CC[N+](C)(C)CC1`: the “activity change, negative = inhibition” value is 38.3%.

With `O=C(COc1cccc(Cl)c1)N1CCC(c2nc3ccccc3o2)CC1`, the “activity change, negative = inhibition” value was 40.2%.

Consider `COc1ccc(C2C(C(=O)Nc3ccccc3)=C(C)Nc3c(C(=O)Nc4ccccc4)cnn32)cc1` (stereo not drawn), for which the “activity change, negative = inhibition” value is 128%.

With `COc1ccc(-c2cc(C(F)(F)F)n3nc(-c4ccc(Cl)cc4)cc3n2)cc1OC`, the “activity change, negative = inhibition” value was 214%.

For the compound `CCOc1ccc(C(=O)N2CCC(c3nc(-c4ccc(S(=O)(=O)N5CCCC5)cc4)no3)CC2)cc1`, the “activity change, negative = inhibition” value was 15.2%.

As to `Cc1c(O)cc(O)c2c(=O)c(-c3ccc(O)cc3)coc12`, the “activity change, negative = inhibition” value is 0.887%.

With `CCOC(=O)c1c(NC(=O)c2ccc(S(=O)(=O)N(CC)CC)cc2)sc2c1CCCCC2`, the “activity change, negative = inhibition” value is 4.96%.

Regarding `CCOc1ccc(CNC(=O)c2cnc(SC)nc2CC)cc1`, the “activity change, negative = inhibition” value was 49.6%.

Consider `Nc1c(N=Nc2ccc([N+](=O)[O-])cc2)c(S(=O)(=O)O)cc2cc(S(=O)(=O)O)c(/C=C/c3ccccc3)c(O)c12`, for which the Potency was 0.0612 µM (active).

As to `O=S1(=O)N=C(Oc2ccc(Br)cc2)c2ccccc21`, the “activity change, negative = inhibition” value was 10.1%.

Take `Cc1ccc(NC(=O)CC2Nc3cccc4cccc(c34)NC2=O)cc1` (stereo not drawn): the Potency is 1.54 µM (active).

On to `Clc1ccc(CNc2cc(-c3ccc4c(c3)OCO4)ncn2)cc1`, for which the “activity change, negative = inhibition” value is 124%.

Take `Cc1ccc(Cn2cc(CCC(=O)NC3CCCCC3)c3ccccc32)cc1`: the “activity change, negative = inhibition” value was 117%.

Values taken from PubChem BioAssay AID1845226 (National Center for Advancing Translational Sciences (NCATS), 2023).
